# A number with no mark means an inactive call.
# Experiments:
# Assay in all cases: log2 ratio of Biotin-Ahx-Ub-VS probe labelling (fragment/DMSO); higher = less target engagement (more negative = stronger competition), active = hit call of the paper (q ≤ 0.05, log2 ratio ≤ -1)
# Conditions in all cases: compound concentration: 200 uM; treatment time: 3 h
# [1] = target: T1, OTUD6B (UniProt Q8N6M0)
# T1 sequence (whole entry): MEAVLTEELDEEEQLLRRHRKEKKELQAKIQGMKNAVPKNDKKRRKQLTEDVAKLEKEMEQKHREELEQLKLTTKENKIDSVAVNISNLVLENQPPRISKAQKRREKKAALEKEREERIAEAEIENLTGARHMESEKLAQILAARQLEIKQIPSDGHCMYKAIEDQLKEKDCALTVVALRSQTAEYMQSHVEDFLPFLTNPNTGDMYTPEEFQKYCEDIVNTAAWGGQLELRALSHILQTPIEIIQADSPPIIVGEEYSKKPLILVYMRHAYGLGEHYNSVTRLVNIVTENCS
# How it was run: (§1)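 HEK293T lysate (495 µg per sample, in Tris/CHAPS/IGEPAL buffer with protease inhibitors) was exposed in triplicate for 3 h to fragment at 200 µM or to vehicle, then to Biotin-Ahx-Ub-VS at 0.5 µM final for 1 h. Labelled DUBs were enriched on NeutrAvidin, digested with LysC and trypsin, and analysed by diaPASEF LC-MS/MS. Spectronaut label-free quantities were normalised to the global median, and values are average log2 ratios of fragment over vehicle from an unpaired t-test. Only proteins with ≥2 unique peptides were used.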
# [2] = target: T2, OTUD7B (UniProt Q6GQQ9)
# T2 sequence (whole entry): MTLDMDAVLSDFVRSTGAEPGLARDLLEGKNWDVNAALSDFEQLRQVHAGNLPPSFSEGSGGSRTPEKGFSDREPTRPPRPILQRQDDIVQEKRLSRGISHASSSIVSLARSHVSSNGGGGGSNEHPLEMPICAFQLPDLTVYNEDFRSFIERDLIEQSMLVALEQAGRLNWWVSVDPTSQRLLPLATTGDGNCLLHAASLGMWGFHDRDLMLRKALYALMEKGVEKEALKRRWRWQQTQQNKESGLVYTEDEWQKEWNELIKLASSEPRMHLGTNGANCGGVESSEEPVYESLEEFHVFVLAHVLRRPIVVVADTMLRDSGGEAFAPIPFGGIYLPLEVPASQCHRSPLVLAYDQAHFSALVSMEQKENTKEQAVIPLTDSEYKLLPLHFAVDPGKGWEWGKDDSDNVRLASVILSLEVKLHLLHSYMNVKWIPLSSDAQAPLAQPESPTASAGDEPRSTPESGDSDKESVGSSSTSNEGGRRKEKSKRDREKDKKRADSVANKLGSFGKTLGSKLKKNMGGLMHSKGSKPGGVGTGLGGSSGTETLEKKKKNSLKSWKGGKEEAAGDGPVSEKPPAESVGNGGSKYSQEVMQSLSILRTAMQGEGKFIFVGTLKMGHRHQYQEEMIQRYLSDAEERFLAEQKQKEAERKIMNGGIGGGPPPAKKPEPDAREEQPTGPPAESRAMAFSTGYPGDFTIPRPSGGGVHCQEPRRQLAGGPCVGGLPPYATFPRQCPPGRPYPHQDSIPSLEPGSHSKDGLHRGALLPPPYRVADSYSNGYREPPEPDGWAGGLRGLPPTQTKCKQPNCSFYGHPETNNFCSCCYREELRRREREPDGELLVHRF
# How it was run: as §1
# [3] = target: PRPF8 (UniProt Q6P2Q9)
# How it was run: as §1
# [4] = target: T3, PSMD7 (UniProt P51665)
# T3 sequence (whole entry): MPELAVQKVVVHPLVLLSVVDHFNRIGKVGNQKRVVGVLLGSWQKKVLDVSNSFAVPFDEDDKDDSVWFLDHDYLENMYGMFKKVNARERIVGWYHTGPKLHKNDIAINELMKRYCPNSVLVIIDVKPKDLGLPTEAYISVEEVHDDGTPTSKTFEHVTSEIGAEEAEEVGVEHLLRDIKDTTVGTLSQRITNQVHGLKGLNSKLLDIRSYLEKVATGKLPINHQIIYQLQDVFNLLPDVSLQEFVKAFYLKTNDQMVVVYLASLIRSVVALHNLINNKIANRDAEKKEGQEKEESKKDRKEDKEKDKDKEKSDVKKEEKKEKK
# How it was run: as §1
# [5] = target: UCHL1 (UniProt P09936)
# How it was run: as §1
# [6] = target: T4, UCHL3 (UniProt P15374)
# T4 sequence (whole entry): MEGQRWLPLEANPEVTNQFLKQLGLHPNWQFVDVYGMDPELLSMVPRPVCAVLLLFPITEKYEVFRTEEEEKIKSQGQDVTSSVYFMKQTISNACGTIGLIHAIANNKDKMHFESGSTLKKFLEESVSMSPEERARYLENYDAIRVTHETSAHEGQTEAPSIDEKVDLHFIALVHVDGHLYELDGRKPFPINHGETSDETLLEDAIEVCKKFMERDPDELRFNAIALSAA
# How it was run: as §1
# [7] = target: T5, UCHL5 (UniProt Q9Y5K5)
# T5 sequence (whole entry): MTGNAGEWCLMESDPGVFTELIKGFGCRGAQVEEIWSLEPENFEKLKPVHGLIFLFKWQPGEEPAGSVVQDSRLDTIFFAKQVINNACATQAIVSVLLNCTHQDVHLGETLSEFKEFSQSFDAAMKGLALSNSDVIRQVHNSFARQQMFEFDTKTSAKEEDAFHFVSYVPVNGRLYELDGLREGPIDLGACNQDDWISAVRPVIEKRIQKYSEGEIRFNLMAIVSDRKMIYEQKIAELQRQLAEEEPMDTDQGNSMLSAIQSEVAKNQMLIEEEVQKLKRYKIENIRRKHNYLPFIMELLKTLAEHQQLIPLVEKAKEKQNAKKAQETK
# How it was run: as §1
# [8] = target: USP10 (UniProt Q14694)
# How it was run: as §1
# [9] = target: T6, USP15 (UniProt Q9Y4E8)
# T6 sequence (whole entry): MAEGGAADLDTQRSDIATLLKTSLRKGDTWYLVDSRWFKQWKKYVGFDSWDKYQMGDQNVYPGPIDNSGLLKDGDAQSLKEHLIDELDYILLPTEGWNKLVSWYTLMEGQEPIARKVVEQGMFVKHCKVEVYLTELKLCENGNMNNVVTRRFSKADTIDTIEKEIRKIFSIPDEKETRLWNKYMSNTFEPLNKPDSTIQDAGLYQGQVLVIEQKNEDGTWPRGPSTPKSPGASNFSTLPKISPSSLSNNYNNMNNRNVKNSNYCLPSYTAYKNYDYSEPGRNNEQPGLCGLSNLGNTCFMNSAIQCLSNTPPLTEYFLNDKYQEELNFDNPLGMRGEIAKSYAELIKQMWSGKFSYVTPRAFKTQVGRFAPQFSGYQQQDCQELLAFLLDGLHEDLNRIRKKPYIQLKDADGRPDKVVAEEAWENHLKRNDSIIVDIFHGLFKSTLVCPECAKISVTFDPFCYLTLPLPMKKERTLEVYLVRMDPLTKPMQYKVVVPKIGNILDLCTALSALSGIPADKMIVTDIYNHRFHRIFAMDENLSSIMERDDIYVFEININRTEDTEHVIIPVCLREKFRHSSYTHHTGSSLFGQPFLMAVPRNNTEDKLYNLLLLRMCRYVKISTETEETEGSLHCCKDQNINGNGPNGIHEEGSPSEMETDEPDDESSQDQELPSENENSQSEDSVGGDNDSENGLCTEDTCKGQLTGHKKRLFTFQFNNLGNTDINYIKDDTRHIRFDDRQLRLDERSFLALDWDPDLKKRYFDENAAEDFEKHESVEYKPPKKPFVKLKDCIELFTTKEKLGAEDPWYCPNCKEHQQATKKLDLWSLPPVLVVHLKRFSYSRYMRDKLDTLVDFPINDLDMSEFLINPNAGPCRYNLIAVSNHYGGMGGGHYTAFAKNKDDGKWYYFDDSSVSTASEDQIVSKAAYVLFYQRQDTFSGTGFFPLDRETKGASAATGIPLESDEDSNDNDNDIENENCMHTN
# How it was run: as §1
# [10] = target: USP16 (UniProt Q9Y5T5)
# How it was run: as §1
# Sequence of USP10 (Q14694 whole entry): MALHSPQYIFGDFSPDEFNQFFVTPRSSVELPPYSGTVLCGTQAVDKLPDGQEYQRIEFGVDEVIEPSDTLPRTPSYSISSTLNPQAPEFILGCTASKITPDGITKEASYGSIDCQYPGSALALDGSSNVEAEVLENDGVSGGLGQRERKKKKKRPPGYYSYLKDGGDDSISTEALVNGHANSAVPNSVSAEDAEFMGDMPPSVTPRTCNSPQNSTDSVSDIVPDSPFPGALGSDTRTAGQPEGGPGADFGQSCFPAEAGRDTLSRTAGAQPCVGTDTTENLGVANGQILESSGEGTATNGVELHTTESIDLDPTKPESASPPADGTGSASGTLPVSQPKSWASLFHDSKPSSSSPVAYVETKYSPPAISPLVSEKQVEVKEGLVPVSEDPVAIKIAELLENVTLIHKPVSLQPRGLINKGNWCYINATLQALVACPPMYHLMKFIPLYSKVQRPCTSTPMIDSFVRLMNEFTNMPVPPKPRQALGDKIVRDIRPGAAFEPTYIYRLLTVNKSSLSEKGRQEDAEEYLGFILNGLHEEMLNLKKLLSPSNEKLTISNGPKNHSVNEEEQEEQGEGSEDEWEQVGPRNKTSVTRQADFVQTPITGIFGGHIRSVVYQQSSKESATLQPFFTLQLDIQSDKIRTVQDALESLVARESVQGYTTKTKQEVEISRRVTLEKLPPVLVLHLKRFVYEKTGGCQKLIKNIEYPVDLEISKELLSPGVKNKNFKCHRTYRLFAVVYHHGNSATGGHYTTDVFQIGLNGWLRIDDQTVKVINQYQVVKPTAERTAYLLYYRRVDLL
# Sequence of USP16 (Q9Y5T5 whole entry, looked up): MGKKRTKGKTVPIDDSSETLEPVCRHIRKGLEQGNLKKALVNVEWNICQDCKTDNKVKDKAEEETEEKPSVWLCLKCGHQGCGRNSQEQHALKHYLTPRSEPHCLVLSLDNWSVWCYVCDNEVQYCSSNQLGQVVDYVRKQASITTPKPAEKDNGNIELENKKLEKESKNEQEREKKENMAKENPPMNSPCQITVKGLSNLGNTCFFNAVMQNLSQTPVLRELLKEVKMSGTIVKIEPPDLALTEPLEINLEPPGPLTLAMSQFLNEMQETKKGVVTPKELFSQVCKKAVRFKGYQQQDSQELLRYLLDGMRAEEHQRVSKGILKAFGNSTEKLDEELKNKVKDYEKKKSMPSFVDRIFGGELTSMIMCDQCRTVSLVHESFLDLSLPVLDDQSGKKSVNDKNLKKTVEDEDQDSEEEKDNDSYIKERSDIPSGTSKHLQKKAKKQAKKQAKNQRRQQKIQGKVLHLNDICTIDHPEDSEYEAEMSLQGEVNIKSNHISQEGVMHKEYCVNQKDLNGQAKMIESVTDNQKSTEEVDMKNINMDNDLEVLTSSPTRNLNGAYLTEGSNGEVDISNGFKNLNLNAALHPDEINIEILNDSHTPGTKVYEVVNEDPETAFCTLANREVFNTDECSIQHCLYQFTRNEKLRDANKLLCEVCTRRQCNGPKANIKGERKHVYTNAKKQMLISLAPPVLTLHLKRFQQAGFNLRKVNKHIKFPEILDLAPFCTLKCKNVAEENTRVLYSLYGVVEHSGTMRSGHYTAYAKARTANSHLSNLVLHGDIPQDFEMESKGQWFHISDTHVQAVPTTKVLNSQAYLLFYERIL
# Sequence of UCHL1 (P09936 whole entry, looked up): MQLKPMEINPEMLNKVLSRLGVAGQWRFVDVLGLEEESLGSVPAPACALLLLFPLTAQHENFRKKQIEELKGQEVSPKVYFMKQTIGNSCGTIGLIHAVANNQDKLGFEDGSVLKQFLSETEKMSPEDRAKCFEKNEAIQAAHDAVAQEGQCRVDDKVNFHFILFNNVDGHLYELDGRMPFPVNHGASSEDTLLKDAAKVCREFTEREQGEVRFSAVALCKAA
structure (smiles),measurement,setting,value
Cc1ccc(N(CCC#N)C(=O)CCl)cc1C,log2 ratio of Biotin-Ahx-Ub-VS probe labelling,[1],-0.133
same,log2 ratio of Biotin-Ahx-Ub-VS probe labelling,[2],-1.99 (active)
same,log2 ratio of Biotin-Ahx-Ub-VS probe labelling,[3],0.0257
same,log2 ratio of Biotin-Ahx-Ub-VS probe labelling,[4],-0.41
same,log2 ratio of Biotin-Ahx-Ub-VS probe labelling,[5],-1.31 (active)
same,log2 ratio of Biotin-Ahx-Ub-VS probe labelling,[6],0.292
same,log2 ratio of Biotin-Ahx-Ub-VS probe labelling,[7],-0.157
same,log2 ratio of Biotin-Ahx-Ub-VS probe labelling,[8],-0.00551
same,log2 ratio of Biotin-Ahx-Ub-VS probe labelling,[9],-0.234
same,log2 ratio of Biotin-Ahx-Ub-VS probe labelling,[10],-0.0509

# From the supplement of paper PMC11732987, “Enantioselective OTUD7B fragment discovery through chemoproteomics screening and high-throughput optimisation” (Communications Chemistry, 2025)
